For 13 compounds, Potency results are on record in PubChem BioAssay (NCATS).

Experiment [1] is described as follows: Quantitative High-Throughput drug screen in 47 multiple myeloma cell lines against the NCATS MIPE library collection: JIM3_ECACC cell viability assay (AID 1918963; note: nearly all actives have a fitted effect of over 35% in size; note: potency is the fitted concentration of half-maximal effect). In a few lines:
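Primary qHTS used for cherry-picking: cells at 500/well, library compounds for 48 h (37C, 5% CO2), luminescent ATP assay.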

A short description of experiment [2]: Quantitative High-Throughput drug screen in 47 multiple myeloma cell lines against the NCATS MIPE library collection: INA6_PLB cell viability assay (AID 1918965; note: nearly all actives have a fitted effect of over 55% in size; note: potency is the fitted concentration of half-maximal effect). In a few lines:
(§1)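 We plated 500 myeloma cells per well, pinned in MIPE 4.0 compounds, and incubated for 48 hours at 37C. ATP was then quantified with CellTiter-Glo, with DMSO and media-only wells defining 100% and 0%.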

The nature of experiment [3]: Quantitative High-Throughput drug screen in 47 multiple myeloma cell lines against the NCATS MIPE library collection: JJN3_DSMZ cell viability assay (AID 1918966; note: nearly all actives have a fitted effect of over 50% in size; note: potency is the fitted concentration of half-maximal effect). In a few lines:
(§2)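 CellTiter-Glo ATP luminescence gave viability after 48 h compound treatment at 37C of 500 multiple myeloma cells per well. Normalisation used DMSO-only wells as 100% and media-only wells as 0% viability; primary qHTS of approved and investigational drugs.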

Experiment [4] can be described thus: Quantitative High-Throughput drug screen in 47 multiple myeloma cell lines against the NCATS MIPE library collection: H1112_PLB cell viability assay (AID 1918967; note: nearly all actives have a fitted effect of over 30% in size; note: potency is the fitted concentration of half-maximal effect). In a few lines: as §2
A short description of experiment [5]: Quantitative High-Throughput drug screen in 47 multiple myeloma cell lines against the NCATS MIPE library collection: KMS12PE_JCRB cell viability assay (AID 1918972). Note: nearly all actives have a fitted effect of over 30% in size. Note: potency is the fitted concentration of half-maximal effect. In a few lines: as §1
Experiment [6] is described as follows: Quantitative High-Throughput drug screen in 47 multiple myeloma cell lines against the NCATS MIPE library collection: KMS20_JCRB cell viability assay (AID 1918973). Note: nearly all actives have a fitted effect of over 45% in size. Note: potency is the fitted concentration of half-maximal effect. In a few lines: as §2
A short description of experiment [7]: Quantitative High-Throughput drug screen in 47 multiple myeloma cell lines against the NCATS MIPE library collection: MOLP8_DSMZ cell viability assay (AID 1918977). Note: nearly all actives have a fitted effect of over 45% in size. Note: potency is the fitted concentration of half-maximal effect. In a few lines:
(§3)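 Plated at 500 cells per well, myeloma lines received MIPE 4.0 compounds by pin tool. Following 48 h culture at 37 °C, CellTiter-Glo luminescence gave viability relative to DMSO and media-only controls.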

Experiment [8] in a line: Quantitative High-Throughput drug screen in 47 multiple myeloma cell lines against the NCATS MIPE library collection: NCIH929_DSMZ cell viability assay (AID 1918978). Note: nearly all actives have a fitted effect of over 35% in size. Note: potency is the fitted concentration of half-maximal effect. In a few lines:
as §3

The nature of experiment [9]: Quantitative High-Throughput drug screen in 47 multiple myeloma cell lines against the NCATS MIPE library collection: OCIMY1_PLB cell viability assay (AID 1918979). Note: nearly all actives have a fitted effect of over 35% in size. In a few lines: as §3
A short description of experiment [10]: Quantitative High-Throughput drug screen in 47 multiple myeloma cell lines against the NCATS MIPE library collection: MM1S_ATCC cell viability assay (AID 1918980). Note: nearly all actives have a fitted effect of over 45% in size. Note: potency is the fitted concentration of half-maximal effect. In a few lines:
as §3

The nature of experiment [11]: Quantitative High-Throughput drug screen in 47 multiple myeloma cell lines against the NCATS MIPE library collection: MM1R_ATCC cell viability assay (AID 1918981). Note: nearly all actives have a fitted effect of over 35% in size. Note: potency is the fitted concentration of half-maximal effect. In a few lines: as §3
The nature of experiment [12]: Quantitative High-Throughput drug screen in 47 multiple myeloma cell lines against the NCATS MIPE library collection: Karpas25_ECACC cell viability assay (AID 1918968; note: nearly all actives have a fitted effect of over 35% in size; note: potency is the fitted concentration of half-maximal effect). In a few lines:
as §2

The nature of experiment [13]: Quantitative High-Throughput drug screen in 47 multiple myeloma cell lines against the NCATS MIPE library collection: KMS27_JCRB cell viability assay (AID 1918970). Note: nearly all actives have a fitted effect of over 30% in size. Note: potency is the fitted concentration of half-maximal effect. The following applies: KMS27 myeloma cells, CellTiter-Glo ATP viability, 48 h; viability (% of DMSO): at 45.8 µM (top of the series). In a few lines:
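CellTiter-Glo luminescence after 48 h drug exposure at 37 °C; 500 cells/well, 1536-well format, pin-tool compound addition; DMSO = 100%, media-only = 0% viability.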
A general note: Cellular ATP, detected with luciferase, serves as a proxy for viable cell number.

Experiment [14] can be described thus: Quantitative High-Throughput drug screen in 47 multiple myeloma cell lines against the NCATS MIPE library collection: KMS12BM_JCRB cell viability assay (AID 1918971). Note: nearly all actives have a fitted effect of over 35% in size. Note: potency is the fitted concentration of half-maximal effect. In a few lines:
(§4)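 Inhibition of cell viability is measured here. Each line was plated at 500 cells per well, treated with MIPE 4.0 drugs, kept 48 hours at 37C, then assayed for ATP content by CellTiter-Glo luminescence.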

Experiment [15] in a line: Quantitative High-Throughput drug screen in 47 multiple myeloma cell lines against the NCATS MIPE library collection: KMS21BM_JCRB cell viability assay (AID 1918974). Note: potency is the fitted concentration of half-maximal effect. The following applies: ATP luminescence, 48 h; viability: at 45.8 µM (top of the series). In a few lines:
as §2

Experiment [16] in a line: Quantitative High-Throughput drug screen in 47 multiple myeloma cell lines against the NCATS MIPE library collection: JIM1_ECACC cell viability assay (AID 1918964; note: potency is the fitted concentration of half-maximal effect). In a few lines:
as §2

Experiment [17] in a line: Quantitative High-Throughput drug screen in 47 multiple myeloma cell lines against the NCATS MIPE library collection: KMS26_JCRB cell viability assay (AID 1918975). Note: nearly all actives have a fitted effect of over 45% in size. Note: potency is the fitted concentration of half-maximal effect. In a few lines:
as §4

The nature of experiment [18]: Quantitative High-Throughput drug screen in 47 multiple myeloma cell lines against the NCATS MIPE library collection: MMM1_PLB cell viability assay (AID 1918976). In a few lines: as §3

Molecules are shown by their SMILES. Records with an inconclusive call do not appear. Unmarked numbers belong to inactive results. Calls of active or inactive are those of the source. Calls come from the whole dose curve; as a rule, active = well fitted curve in the direction sought with a large enough effect; inconclusive = small, poorly fitted or top-dose-only effect, or another doubt; inactive = no such curve, though single readings can be large; an effect the other way counts as inactive or inconclusive.

As for `C[C@]12CCC(=O)C=C1[C@@H]1CC1[C@H]1[C@H]3[C@@H]4C[C@H]4[C@@]4(CCC(=O)O4)[C@@]3(C)CC[C@H]12` (stereo partly drawn), the Potency entry in [1], in experiment [3], in [4], in experiment [6], in [7] and in experiment [8] was “inactive” in each case. For the same compound, the Potency result in experiment [9], in [10] and in experiment [11] was “inactive” each time. Further, the Potency in experiment [2] and in [5] was 20.9 µM (active) throughout.
For the compound `C[N+](C)([O-])CCNc1ccc(NCC[N+](C)(C)[O-])c2c1C(=O)c1c(O)ccc(O)c1C2=O`, the Potency entry in experiment [1], in experiment [12], in [13], in [5], in experiment [15] and in experiment [8] was “inactive” throughout. Moreover, the Potency entry in [9] is “inactive”. Further, the Potency in [2] is 16.6 µM (active); in experiment [14], 18.7 µM (active); in experiment [10] it was 20.9 µM (active); in [11], 18.7 µM (active).
Consider `Nc1ccn(C[C@@H](CO)OCP(=O)(O)O)c(=O)n1`, for which the Potency entry in experiment [1], in experiment [16], in experiment [3], in experiment [12], in experiment [13] and in experiment [14] was “inactive” throughout. For the same compound, the Potency result in experiment [5], in experiment [17], in [7] and in experiment [8] was “inactive” throughout.
As to `CC(C)OC(=O)[C@H](C)N[P@](=O)(OC[C@H]1O[C@@H](n2ccc(=O)[nH]c2=O)[C@](C)(F)[C@H]1O)Oc1ccccc1`, the Potency entry in experiment [1], in experiment [2], in experiment [12], in experiment [13], in [5] and in experiment [17] was “inactive” each time. Moreover, the Potency result in [7], in [8], in experiment [9] and in experiment [10] was “inactive” each time. Besides, the Potency in experiment [14] was 1.66 µM (active).
On to `CC(C)(C)[N+]([O-])=Cc1ccc(S(=O)(=O)O)cc1S(=O)(=O)O`, for which the Potency entry in experiment [1], in experiment [16], in [3], in experiment [4], in experiment [12] and in experiment [13] was “inactive” each time. Further, the Potency result in experiment [6], in [17], in [7], in experiment [8], in [9] and in [11] was “inactive” each time.
Consider `C=C1C[C@@]2(O)O[C@@]3(C[C@H]2C(C)C)[C@H](C)CC[C@H]13`, for which the Potency entry in experiment [1], in experiment [2], in experiment [3], in [4], in [13] and in experiment [14] was “inactive” throughout. Also, the Potency result in experiment [5], in [6], in [7], in [8], in experiment [9] and in experiment [11] was “inactive” throughout. For the same compound, the Potency in experiment [10] is 1.48 µM (active).
Take `COC(=O)[C@@H]1[C@H]2C[C@@H]3c4[nH]c5ccccc5c4CCN3C[C@@H]2CC[C@@H]1O`: the Potency entry in experiment [1], in experiment [2], in experiment [4], in [12], in experiment [13] and in experiment [5] was “inactive” in each case. For the same compound, the Potency entry in experiment [17], in experiment [7], in experiment [8], in experiment [10] and in experiment [11] was “inactive” each time.
For `C[C@](Cc1c[nH]c2ccccc12)(NC(=O)OC1C2CC3CC(C2)CC1C3)C(=O)NC[C@H](NC(=O)CCC(=O)O)c1ccccc1` (stereo partly drawn), the Potency entry in experiment [1], in experiment [16], in experiment [3], in experiment [14], in [15] and in experiment [17] was “inactive” throughout. The Potency result in experiment [7], in [9] and in experiment [11] was “inactive” each time.
Take `COc1ccc(S(=O)(=O)Nc2cccnc2Nc2ccc(O)cc2)cc1`: the Potency is 52.6 nM (active) in [1]; 0.0833 µM (active) in [2]; 1.32 µM (active) in [3]; 105 nM (active) in [4]; 0.235 µM (active) in experiment [12]; 0.0743 µM (active) in experiment [14]. Further, the Potency was 83.3 nM (active) in [6]; 2.64 µM (active) in experiment [17]; 1.48 µM (active) in experiment [18]; 1.18 µM (active) in experiment [7]; 1.18 µM (active) in experiment [8]; 0.209 µM (active) in experiment [10]. In experiment [11], the Potency was 0.105 µM (active).
On to `Nc1cccc2c1C(=O)N(C1CCC(=O)NC1=O)C2=O` (stereo not drawn), for which the Potency in experiment [1] was 93.5 nM (active); in experiment [2], 4.18 µM (active); in experiment [12], 8.33 µM (active); in [10], 0.526 µM (active); in [11], 2.09 µM (active). For the same compound, the Potency result in experiment [4], in experiment [13], in experiment [5], in experiment [7] and in experiment [9] was “inactive” throughout.
`CC(C)c1cnn2c(NCc3ccccc3)cc(NCCCCCCN)nc12`: the Potency in experiment [1] is 20900 nM (active); in experiment [2] it was 26.4 µM (active); in [3], 23.5 µM (active); in experiment [13], 18.7 µM (active); in [14], 26.4 µM (active); in [5], 18.7 µM (active). Further, the Potency was 23.5 µM (active) in experiment [15]; 14.8 µM (active) in experiment [17]; 18.7 µM (active) in experiment [18]; 3.32 µM (active) in experiment [10]; 20.9 µM (active) in [11].
Take `Cc1ccc([N+](=O)[O-])cc1S(=O)(=O)N(C)N=Cc1cnc2ccc(Br)cn12`: the Potency in experiment [1] is 10.5 nM (active); in experiment [16] it was 1 nM (active); in experiment [3], 0.0105 µM (active); in experiment [4], 13.2 nM (active); in [14] it was 0.0662 µM (active); in [5], 0.0209 µM (active). In addition, the Potency in [17] is 0.0235 µM (active); in experiment [18], 0.0833 µM (active); in experiment [7], 0.0083 µM (active); in experiment [11] it was 0.0332 µM (active).
`CC1(C)CC(O)CC(C)(C)N1[O]`: the Potency entry in [1], in experiment [16], in experiment [2], in experiment [12], in experiment [13] and in [14] was “inactive” each time. Besides, the Potency result in experiment [5], in experiment [17], in [8], in experiment [9] and in experiment [11] was “inactive” each time.
